KCNQ2 block: rat KCNQ2 potassium channel inhibitors, primary screen, cell-based, CHO-K1, FluxOR thallium flux, B-score; Potassium voltage-gated channel subfamily KQT member 2 (Rattus norvegicus), O88943; 20 min; stronger effect = lower value; B-score at 10 µM; actives 1.1% (n = 310,000); AID 2156, 2009;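 active means fluorescence ratio B-score at most minus 3 library SDs, with starting brightness B-score within 2 library SDs, cut at about -5.5 in these data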
KCNQ2 pot: potentiators of rat KCNQ2 potassium channel | Potassium voltage-gated channel subfamily KQT member 2 (Rattus norvegicus), O88943 | CHO-K1 KCNQ2, FluxOR thallium flux fluorescence; stronger effect = higher value | B-score at 10 µM | actives 0.54% (n = 310,000);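 active means fluorescence ratio B-score at least 3 SD of library B-scores, with initial fluorescence B-score within 3 of them, cut at about 5.3 in these data; same plate scores as AID 2156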;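 further: B-score of peak minus minimum over baseline fluorescence ratio after K+ and Tl+ stimulus; positive B-score means potentiation of KCNQ2 with more thallium influx and brighter signal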
KCNQ2 inh conf: rat KCNQ2 potassium channel inhibitors, confirmation, cell-based, thallium flux; shares compounds with KCNQ2 block; KCNQ2-expressing cells, inhibition; stronger effect = lower value; activity change, negative = inhibition, % at 10 µM; actives 57% (n = 1,000)
KCNQ1 spec: human KCNQ1 channel inhibition, counter-screen for KCNQ2 inhibitor project, cell-based, FluxOR thallium flux | AID 493026, 2011 | activity change, negative = inhibition, % at 10 µM | actives 15% (n = 1,000) | shares compounds with KCNQ2 block | KCNQ1-expressing cells, FluxOR thallium flux fluorescence; stronger effect = lower value;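 active means activity change at least 3 SD of negative controls below their mean in both duplicate wells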;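 further: CHO cells stably transfected with KCNQ1 and depolarized by potassium stimulus; peak minus minimum fluorescence over baseline after thallium addition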
Target sequence (P51787 whole entry, looked up): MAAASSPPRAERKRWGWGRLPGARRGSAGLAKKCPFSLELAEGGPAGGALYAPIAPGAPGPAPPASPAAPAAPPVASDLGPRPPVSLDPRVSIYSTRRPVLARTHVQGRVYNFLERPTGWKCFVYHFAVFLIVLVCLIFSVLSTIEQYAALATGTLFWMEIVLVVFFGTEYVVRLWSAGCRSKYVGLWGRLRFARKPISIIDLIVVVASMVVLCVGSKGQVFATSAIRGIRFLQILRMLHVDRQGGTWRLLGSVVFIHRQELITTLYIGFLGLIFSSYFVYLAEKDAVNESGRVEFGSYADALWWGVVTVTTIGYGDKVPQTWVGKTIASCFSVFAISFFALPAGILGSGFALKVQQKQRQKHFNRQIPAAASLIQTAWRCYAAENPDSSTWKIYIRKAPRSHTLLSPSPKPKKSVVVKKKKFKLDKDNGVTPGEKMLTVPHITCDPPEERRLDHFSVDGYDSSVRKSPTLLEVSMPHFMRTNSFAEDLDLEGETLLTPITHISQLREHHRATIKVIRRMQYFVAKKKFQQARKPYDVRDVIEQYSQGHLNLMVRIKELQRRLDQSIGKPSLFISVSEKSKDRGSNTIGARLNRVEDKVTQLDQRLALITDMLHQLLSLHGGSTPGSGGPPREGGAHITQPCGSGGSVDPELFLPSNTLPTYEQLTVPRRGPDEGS
CHO parental ctr: thallium flux change in parental CHO cells, counter-screen for KCNQ2 inhibitor project; shares compounds with KCNQ2 block; stronger effect = lower value; activity change, % at 10 µM; actives 14% (n = 1,000); AID 493029, 2011
KCNQ2 inh confirm: rat KCNQ2 channel inhibitors, confirmation, cell-based, automated patch clamp, single concentration; shares compounds with KCNQ2 block; KCNQ2-expressing cells, automated patch clamp current; calls only at 10 µM; actives 49% (n = 550); AID 588531, 2011
Hits are given with their value; – = inactive; · = no result shown; + = active, no number. Only some compounds are listed: those with a hit (about 1.6% of all), similar ones and a draw of the others. Unless noted, how the calls were made is not given here.

SMILES	KCNQ2 block	KCNQ2 pot	KCNQ2 inh conf	KCNQ1 spec	CHO parental ctr	others
O=C(c1ccccc1)N1CCc2ccccc21	–	·	·	·	·
COc1cc(C(=O)Nc2ccccc2N2CCCCC2)cc(OC)c1OC	-7.39	–	-39.0%	-28.5%	–	KCNQ2 inh confirm=+
Cc1ccc(N2CCN(C(=S)Nc3ccccc3C)CC2)cc1	–	·	·	·	·
O=C(Cn1nnc2ccccc21)OCC(=O)c1ccc(F)cc1	–	·	·	·	·
CCCn1c(=O)c(C(=O)NCc2ccccc2OC)c(O)c2ccccc21	-7.62	–	–	–	–
CN(CC(=O)Nc1ccccc1Sc1ccccc1)C1CCCCC1	-6.67	–	-37.0%	-35.0%	-27.0%	KCNQ2 inh confirm=–
Cc1cc(Nc2cccc([N+](=O)[O-])c2)c2cccc(C)c2n1	–	·	·	·	·
O=C(CSc1cn(CCNC(=O)c2ccccc2F)c2ccccc12)NCC1CCCO1 (centres undefined)	–	–	·	·	·
COc1ccc(C(=O)N2CCC3(CC2)NCCc2[nH]cnc23)cc1	–	·	·	·	·
CC1=NN(C(=O)c2ccccc2Br)C(O)(c2ccc(Cl)cc2)C1 (centres undefined)	–	–	·	·	·
Cc1ccccc1NS(=O)(=O)c1ccc(C(=O)NCCCN2CCCC2=O)cc1	–	–	·	·	·
C/C(=N\Nc1nc(N2CCCCCC2)nc(N2CCCCCC2)n1)c1ccccc1	-9.23	–	-28.0%	–	–	KCNQ2 inh confirm=+
CCOc1ccc(CSC(=N)N)cc1	–	–	·	·	·
CCOc1ccc(N(C)C(=O)CCc2nnc3ccc(N4CCCCC4)nn23)cc1	–	–	·	·	·
O=C(c1nnsc1S(=O)(=O)c1ccc(Cl)cc1)N1CCOCC1	–	–	·	·	·
COc1cccc(-c2nc(CS(=O)(=O)CC(=O)NC3CCCc4ccccc43)c(C)o2)c1 (centres undefined)	-10	–	-32%	–	–	KCNQ2 inh confirm=+
Cn1c(=O)c2c(ncn2CCOc2cccc(Br)c2)n(C)c1=O	–	–	·	·	·
Cc1cc(=O)oc2cc(NC(=O)C(C)Oc3cccc(Cl)c3)ccc12 (centres undefined)	–	–	·	·	·
CC1CN(S(=O)(=O)c2cc(C(=O)N(CCc3ccccc3)Cc3ccccc3)ccc2Cl)CC(C)O1 (centres undefined)	-7.2	–	–	–	–
Cc1nn2c(N3CCN(C)CC3)cc(C(C)(C)C)nc2c1-c1ccccc1	–	·	·	·	·
O=C(/C=C/c1ccc([N+](=O)[O-])cc1)c1cccnc1	-9.9	–	–	–	–
CCCCCc1nnc(NC(=O)NS(=O)(=O)c2ccc(C)cc2)s1	–	–	·	·	·
CC1CCC(C(C)C)C(OC(=O)C[n+]2cc(-c3ccc(Cl)cc3)n3c2CCC3)C1 (centres undefined)	–	–	·	·	·
O=C(NCc1ccccn1)c1ccc(Cl)c(S(=O)(=O)N2CCOCC2)c1	–	–	·	·	·
Cc1cc(C)c2c(=O)n(CC(=O)NC3CCCC3)sc2n1	–	–	·	·	·
SMILES	KCNQ2 block	KCNQ2 pot	KCNQ2 inh conf	KCNQ1 spec	CHO parental ctr	others
CN(Cc1ccc(F)cc1)C(=O)CNC(=O)C1CCCCC1	–	·	·	·	·
COC(=O)c1c(NC(=O)CN2CCCc3ccccc32)sc(C)c1C	-7.7	–	-38%	-33%	-33%	KCNQ2 inh confirm=–
CCOc1ccccc1OCC(=O)N/N=C(\C)Cc1ccc(OC)cc1	–	–	·	·	·
COc1cccc(NC(=O)CN(C)C(=O)/C=C/c2cn(-c3ccccc3)nc2-c2ccc(C)cc2)c1	-9.1	–	-22%	–	–	KCNQ2 inh confirm=–
COc1ccc(N2CCN(C(=O)CCS(=O)(=O)c3ccc4c(c3)NC(=O)CO4)CC2)cc1	–	–	·	·	·
NC(=S)NNc1c(F)c(F)c(F)c(F)c1F	–	·	·	·	·
CC(C)Cn1c(N)c(C(=O)COC(=O)/C=C/c2ccccc2)c(=O)n(C)c1=O	–	–	·	·	·
CN(Cc1c(C(=O)N2CCc3ccccc3C2)nc2ccc(Cl)cn12)C(C1CC1)C1CC1	-7.9	–	-24%	–	–	KCNQ2 inh confirm=+
CCn1c(=O)c(C(=O)NCc2ccc(Cl)cc2)c(O)c2ccccc21	-7.56	–	-25.0%	–	–	KCNQ2 inh confirm=–
Cc1cc(NC2CCCCC2)nc(NCc2ccccc2)n1	-8.3	–	–	–	–
COc1cccc(/C(C)=N/N=C(\C)c2cccc(OC)c2)c1	–	·	·	·	·
O=C(c1cnn2c(-c3ccccc3)cc(-c3ccccc3)nc12)N1CCN(Cc2ccccc2)CC1	-8.93	–	-28.0%	–	–	KCNQ2 inh confirm=–
COc1cccc(C(=O)Nc2cccc(C(=O)NCC(C)C)c2)c1	-6.7	–	–	–	–
Cc1cc(N2CCCCC2)n2ncc(-c3ccccc3)c2n1	–	·	·	·	·
CC(C)C1Cc2c(sc(NC(=S)NC(=O)c3ccccc3)c2C#N)CO1 (centres undefined)	–	–	·	·	·
CCN1C(C(=O)c2ccccc2)=C(Nc2ccccc2C)c2ccccc2S1(=O)=O	-6.9	–	-34%	-27%	–	KCNQ2 inh confirm=–
Cc1ccc(C)c(N2CCN(C(=O)C(Cc3ccccc3)n3cccc3)CC2)c1 (centres undefined)	-7	–	-24%	–	–	KCNQ2 inh confirm=–
C[C@]12CCC(O)CC1CCC1C2CC[C@]2(C)C(c3cc(C(F)(F)F)n[nH]3)CCC12 (some centres undefined)	–	·	·	·	·
CCOC(=O)C1=NNC(C(=O)c2ccccc2)C1c1ccc(Cl)cc1 (centres undefined)	-8.8	–	-18%	–	–	KCNQ2 inh confirm=–
Cc1cccc(-n2nnnc2SCc2csc(-c3ccccc3)n2)c1	-7.2	–	-32%	–	–	KCNQ2 inh confirm=+
COc1ccc(CNC(=O)C(c2ccco2)N(Cc2cccs2)C(=O)Cc2cccs2)cc1 (centres undefined)	–	–	·	·	·
CCOC(=O)c1c(NC(=O)CN2CCCc3ccccc32)sc(C)c1C	–	·	·	·	·
O=C(NCCC(=O)N1CCc2ccccc21)c1ccccc1Cl	–	·	·	·	·
CCCC(=O)Nc1ccc(C=C(C(C)=O)C(C)=O)cc1	–	·	·	·	·
O=C(Nc1nnc(SCc2ccc(F)cc2)s1)c1cccnc1Cl	–	·	·	·	·
SMILES	KCNQ2 block	KCNQ2 pot	KCNQ2 inh conf	KCNQ1 spec	CHO parental ctr	others
O=C(Nc1cccc(Br)c1)c1cccc(OC(=S)N2CCOCC2)c1	–	·	·	·	·
NC(=O)C1Cc2ccccc2CN1S(=O)(=O)c1ccc(Cl)s1 (centres undefined)	–	–	·	·	·
O=c1[nH]c(C2CCN(S(=O)(=O)c3ccccc3C(F)(F)F)CC2)nc2c1nnn2Cc1cccc(F)c1	–	–	·	·	·
O=C(COC(=O)CCc1ccc(S(=O)(=O)N2CCOCC2)cc1)NC(=O)NC1CCCCC1	–	·	·	·	·
CCC(=O)N1CCN(c2ccccc2NC(=O)COc2cccc(C)c2)CC1	-10	–	-28%	–	–	KCNQ2 inh confirm=+
CCC1COCCS(=O)(=O)N1Cc1ccc(C)cc1 (centres undefined)	–	–	·	·	·
CC1CCN(CC(=O)Nc2nc(-c3ccccc3)cs2)CC1	-7.3	–	–	–	–
COc1cc(C(=O)Nc2cccc(C)c2C)c(Br)c(OC)c1OC	-8	–	-24%	–	–	KCNQ2 inh confirm=+

From PubChem BioAssay
